Assay results: the supplement of paper PMC11732987, “Enantioselective OTUD7B fragment discovery through chemoproteomics screening and high-throughput optimisation” (Communications Chemistry, 2025)

What was measured:
Assay in all cases: log2 ratio of Biotin-Ahx-Ub-VS probe labelling (fragment/DMSO); higher = less target engagement (more negative = stronger competition), active = hit call of the paper (q ≤ 0.05, log2 ratio ≤ -1)
Conditions in all cases: compound concentration: 200 uM; treatment time: 3 h
USP19 = target: T1, USP19 (UniProt O94966)
T1 sequence (whole entry): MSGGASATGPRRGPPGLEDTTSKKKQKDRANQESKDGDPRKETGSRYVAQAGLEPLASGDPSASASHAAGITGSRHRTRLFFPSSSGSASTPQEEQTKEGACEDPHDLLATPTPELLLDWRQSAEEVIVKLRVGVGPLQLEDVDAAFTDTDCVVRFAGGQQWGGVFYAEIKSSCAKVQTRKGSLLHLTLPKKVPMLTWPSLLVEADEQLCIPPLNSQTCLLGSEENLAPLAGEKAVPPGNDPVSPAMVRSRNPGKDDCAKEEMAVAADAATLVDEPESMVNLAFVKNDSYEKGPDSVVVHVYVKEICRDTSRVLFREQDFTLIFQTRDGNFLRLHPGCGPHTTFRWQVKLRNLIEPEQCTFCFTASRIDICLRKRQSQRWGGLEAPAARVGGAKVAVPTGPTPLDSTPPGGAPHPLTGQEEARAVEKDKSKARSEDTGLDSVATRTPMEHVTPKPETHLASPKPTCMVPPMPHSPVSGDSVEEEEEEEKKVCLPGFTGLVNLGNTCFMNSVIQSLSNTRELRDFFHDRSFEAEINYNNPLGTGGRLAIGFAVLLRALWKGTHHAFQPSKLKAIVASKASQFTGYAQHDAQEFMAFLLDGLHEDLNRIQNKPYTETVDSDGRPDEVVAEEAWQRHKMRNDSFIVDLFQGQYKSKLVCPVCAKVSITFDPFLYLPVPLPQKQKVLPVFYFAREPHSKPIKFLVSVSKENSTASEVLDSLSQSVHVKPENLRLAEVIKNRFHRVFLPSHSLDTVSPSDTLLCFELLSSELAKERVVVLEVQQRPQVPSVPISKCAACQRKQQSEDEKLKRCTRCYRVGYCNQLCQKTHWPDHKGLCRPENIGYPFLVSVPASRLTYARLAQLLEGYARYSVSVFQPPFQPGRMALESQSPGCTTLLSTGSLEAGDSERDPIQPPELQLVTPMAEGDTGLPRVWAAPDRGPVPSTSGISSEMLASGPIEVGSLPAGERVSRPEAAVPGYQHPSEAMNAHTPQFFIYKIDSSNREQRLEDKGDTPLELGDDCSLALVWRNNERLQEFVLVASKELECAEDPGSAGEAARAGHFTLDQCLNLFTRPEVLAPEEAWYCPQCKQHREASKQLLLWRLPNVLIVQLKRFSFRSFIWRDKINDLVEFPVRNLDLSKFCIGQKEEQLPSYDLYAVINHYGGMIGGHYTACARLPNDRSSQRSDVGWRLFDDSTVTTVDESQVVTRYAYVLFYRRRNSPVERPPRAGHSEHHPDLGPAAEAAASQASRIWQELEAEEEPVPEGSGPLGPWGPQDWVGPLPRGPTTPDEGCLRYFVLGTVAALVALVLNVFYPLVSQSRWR
Method in brief: (§1)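 Each value is an average log2 ratio of fragment to vehicle, tested by unpaired t-test. The underlying Spectronaut label-free quantities were global-median-normalised, and only proteins with ≥2 unique peptides were included. Triplicate HEK293T lysate samples (495 µg) were exposed to fragment at 200 µM or vehicle for 3 h, then to Biotin-Ahx-Ub-VS at 0.5 µM final for 1 h, before NeutrAvidin enrichment of labelled DUBs, LysC and trypsin digestion, and diaPASEF LC-MS/MS.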

USP24 = USP24 (UniProt Q9UPU5)
Method in brief: as §1

USP25 = target: T2, USP25 (UniProt Q9UHP3)
T2 sequence (whole entry): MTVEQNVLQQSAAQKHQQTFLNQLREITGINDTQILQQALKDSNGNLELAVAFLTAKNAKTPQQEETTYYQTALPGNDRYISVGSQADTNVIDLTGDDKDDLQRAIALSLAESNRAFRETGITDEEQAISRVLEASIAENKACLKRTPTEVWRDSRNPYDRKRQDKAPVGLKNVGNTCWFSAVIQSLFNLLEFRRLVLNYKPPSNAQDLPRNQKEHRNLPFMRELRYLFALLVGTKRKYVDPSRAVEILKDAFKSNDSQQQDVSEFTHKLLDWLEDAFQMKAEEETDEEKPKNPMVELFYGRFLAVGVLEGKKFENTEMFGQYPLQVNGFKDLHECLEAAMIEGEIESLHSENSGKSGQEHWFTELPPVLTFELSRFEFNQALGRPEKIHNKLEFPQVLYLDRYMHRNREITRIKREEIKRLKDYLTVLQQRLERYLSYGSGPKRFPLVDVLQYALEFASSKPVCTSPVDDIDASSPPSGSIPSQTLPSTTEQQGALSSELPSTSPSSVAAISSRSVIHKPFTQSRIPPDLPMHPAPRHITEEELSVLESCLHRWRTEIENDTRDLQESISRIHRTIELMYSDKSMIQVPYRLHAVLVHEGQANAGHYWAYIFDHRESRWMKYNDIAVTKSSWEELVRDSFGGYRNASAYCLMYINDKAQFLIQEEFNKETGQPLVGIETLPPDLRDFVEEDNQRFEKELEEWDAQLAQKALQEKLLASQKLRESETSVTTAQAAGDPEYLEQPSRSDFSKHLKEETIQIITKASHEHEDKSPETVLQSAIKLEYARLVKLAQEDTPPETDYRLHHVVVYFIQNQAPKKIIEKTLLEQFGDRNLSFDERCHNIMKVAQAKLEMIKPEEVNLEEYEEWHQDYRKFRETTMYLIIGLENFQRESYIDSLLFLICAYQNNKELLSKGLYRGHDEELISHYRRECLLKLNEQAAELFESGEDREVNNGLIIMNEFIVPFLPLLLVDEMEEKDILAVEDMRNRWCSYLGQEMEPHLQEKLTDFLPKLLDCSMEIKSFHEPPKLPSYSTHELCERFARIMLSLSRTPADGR
Method in brief: as §1

USP28 = target: T3, USP28 (UniProt Q96RU2)
T3 sequence (whole entry): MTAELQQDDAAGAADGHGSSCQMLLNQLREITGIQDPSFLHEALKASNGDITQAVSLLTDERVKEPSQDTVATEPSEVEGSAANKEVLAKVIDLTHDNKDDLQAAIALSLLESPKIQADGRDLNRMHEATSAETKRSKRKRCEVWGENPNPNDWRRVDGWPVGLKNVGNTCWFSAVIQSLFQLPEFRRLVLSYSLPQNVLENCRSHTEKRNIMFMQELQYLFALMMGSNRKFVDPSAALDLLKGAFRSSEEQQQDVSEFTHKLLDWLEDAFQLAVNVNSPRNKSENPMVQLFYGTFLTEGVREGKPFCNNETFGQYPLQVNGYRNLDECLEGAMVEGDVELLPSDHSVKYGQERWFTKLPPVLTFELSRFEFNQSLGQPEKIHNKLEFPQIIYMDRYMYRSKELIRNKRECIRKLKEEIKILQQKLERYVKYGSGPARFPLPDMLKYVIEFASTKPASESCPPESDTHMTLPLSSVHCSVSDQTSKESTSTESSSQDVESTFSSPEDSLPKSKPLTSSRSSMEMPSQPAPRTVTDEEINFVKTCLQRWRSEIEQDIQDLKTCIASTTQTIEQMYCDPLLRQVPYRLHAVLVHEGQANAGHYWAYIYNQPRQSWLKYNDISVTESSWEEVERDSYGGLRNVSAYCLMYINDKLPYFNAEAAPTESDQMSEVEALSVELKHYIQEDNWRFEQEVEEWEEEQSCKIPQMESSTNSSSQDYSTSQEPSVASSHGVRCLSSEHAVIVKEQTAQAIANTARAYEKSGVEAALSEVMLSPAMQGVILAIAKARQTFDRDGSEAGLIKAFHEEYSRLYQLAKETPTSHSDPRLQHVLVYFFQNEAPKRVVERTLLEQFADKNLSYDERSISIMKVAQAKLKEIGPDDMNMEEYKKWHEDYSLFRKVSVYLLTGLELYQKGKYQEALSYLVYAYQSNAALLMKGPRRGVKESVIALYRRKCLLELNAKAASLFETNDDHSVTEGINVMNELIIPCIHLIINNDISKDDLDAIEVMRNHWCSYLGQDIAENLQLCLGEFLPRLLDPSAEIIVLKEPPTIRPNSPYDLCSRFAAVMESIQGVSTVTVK
Method in brief: as §1

Measured: log2 ratio of Biotin-Ahx-Ub-VS probe labelling

Sequence of USP24 (Q9UPU5 whole entry): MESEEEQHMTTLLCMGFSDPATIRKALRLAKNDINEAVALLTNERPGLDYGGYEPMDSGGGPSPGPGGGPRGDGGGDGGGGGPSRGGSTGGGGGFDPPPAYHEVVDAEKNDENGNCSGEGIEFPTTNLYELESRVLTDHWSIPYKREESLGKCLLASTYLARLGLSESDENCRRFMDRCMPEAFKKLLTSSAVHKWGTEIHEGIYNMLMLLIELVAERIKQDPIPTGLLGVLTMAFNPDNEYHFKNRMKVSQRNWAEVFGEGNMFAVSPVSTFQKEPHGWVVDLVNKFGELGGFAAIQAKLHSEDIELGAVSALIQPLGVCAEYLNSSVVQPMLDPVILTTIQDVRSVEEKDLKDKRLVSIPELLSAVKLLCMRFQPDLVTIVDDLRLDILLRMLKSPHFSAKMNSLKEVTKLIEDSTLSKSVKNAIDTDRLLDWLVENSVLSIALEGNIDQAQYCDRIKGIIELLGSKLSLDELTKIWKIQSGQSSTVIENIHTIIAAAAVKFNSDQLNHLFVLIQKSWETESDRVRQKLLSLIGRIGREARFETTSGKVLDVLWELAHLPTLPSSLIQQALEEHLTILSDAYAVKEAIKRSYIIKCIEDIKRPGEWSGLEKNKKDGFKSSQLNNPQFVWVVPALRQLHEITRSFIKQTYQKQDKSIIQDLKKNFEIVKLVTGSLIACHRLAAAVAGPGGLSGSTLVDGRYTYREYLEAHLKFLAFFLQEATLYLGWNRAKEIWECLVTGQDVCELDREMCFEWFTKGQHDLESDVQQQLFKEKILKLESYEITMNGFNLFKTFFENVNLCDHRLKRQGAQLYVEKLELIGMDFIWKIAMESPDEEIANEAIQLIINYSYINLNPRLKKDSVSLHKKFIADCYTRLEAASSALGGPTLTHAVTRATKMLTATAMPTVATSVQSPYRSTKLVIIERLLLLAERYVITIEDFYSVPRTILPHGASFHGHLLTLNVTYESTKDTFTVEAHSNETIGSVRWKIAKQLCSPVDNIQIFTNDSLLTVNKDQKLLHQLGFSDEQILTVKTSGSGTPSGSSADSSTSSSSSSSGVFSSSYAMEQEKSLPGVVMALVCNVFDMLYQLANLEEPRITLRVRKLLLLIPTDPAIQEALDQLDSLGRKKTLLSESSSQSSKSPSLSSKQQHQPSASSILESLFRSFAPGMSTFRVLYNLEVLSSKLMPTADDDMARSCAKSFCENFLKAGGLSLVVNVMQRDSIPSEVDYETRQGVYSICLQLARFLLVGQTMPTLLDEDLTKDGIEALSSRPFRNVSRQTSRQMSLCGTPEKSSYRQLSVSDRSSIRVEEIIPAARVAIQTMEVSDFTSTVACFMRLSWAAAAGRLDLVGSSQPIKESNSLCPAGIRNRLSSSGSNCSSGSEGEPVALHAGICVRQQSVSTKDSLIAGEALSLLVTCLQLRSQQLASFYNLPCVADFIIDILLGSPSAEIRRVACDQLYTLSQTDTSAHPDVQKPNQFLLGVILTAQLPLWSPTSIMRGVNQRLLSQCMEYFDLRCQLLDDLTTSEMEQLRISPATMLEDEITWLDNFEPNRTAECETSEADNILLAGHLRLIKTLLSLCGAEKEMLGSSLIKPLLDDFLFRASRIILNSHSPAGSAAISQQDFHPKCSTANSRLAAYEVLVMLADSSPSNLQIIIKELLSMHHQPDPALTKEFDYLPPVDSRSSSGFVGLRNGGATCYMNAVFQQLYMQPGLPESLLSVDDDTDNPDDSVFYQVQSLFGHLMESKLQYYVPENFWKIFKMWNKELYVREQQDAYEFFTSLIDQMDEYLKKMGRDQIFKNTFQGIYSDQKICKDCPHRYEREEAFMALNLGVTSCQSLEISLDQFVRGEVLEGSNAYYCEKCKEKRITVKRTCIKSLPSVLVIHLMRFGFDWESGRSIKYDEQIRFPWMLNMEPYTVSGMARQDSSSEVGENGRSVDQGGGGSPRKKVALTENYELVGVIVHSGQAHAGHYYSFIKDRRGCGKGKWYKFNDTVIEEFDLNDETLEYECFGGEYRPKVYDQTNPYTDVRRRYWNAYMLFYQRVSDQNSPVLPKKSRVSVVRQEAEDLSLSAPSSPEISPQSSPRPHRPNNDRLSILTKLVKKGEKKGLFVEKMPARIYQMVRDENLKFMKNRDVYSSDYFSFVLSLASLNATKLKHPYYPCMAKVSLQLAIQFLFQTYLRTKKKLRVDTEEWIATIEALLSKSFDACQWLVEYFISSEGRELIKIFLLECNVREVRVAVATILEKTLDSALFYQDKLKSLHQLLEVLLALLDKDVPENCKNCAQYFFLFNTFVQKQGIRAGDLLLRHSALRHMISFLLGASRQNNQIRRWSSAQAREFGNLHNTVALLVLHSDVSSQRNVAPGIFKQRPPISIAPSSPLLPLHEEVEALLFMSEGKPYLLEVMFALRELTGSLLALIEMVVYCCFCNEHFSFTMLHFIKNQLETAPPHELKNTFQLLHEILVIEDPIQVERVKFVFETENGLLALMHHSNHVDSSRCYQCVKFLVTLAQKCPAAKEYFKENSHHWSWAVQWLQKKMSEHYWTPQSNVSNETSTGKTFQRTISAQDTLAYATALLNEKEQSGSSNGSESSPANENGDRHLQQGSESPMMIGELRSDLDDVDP

O=C(CCl)N1CCOCC1C1CC1 (centres undefined)
inactive: USP19 -0.0224 | USP24 -0.173 | USP25 -0.127 | USP28 -0.304
